IEC-6 cytotox = IEC-6 cytotoxicity, counter-screen for KLF5 inhibitors; luminescence viability; hit rate 0.78% among 290,000; AID 1825; inhibition, % at 5 µM;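 further: 0% = plate median of test compound wells and 100% = cytotoxic reference compound wells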
BaF3 tox = counter-screen for JAK2V617F inhibitors: parental Ba/F3 viability inhibitors; CellTiter-Glo ATP luminescence; inhibition, % at 5.6 µM; hit rate 1.1% among 220,000; AID 1486;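 active means inhibition above a per-campaign cutoff, the mean inhibition of all tested compounds plus 3 SD, cut at about 27% in these data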;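 further: 0% = DMSO wells and 100% = JAK Inhibitor I control wells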
Ba/F3 V617F tox = reduce viability of Ba/F3 cells dependent on JAK2V617F; Ba/F3 EpoR-JAK2V617F viability, ATP luminescence; AID 1446; inhibition, % at 5.6 µM; hit rate 1.1% among 220,000;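 active means inhibition above the campaign mean plus 3 SD over all tested compounds, cut at about 24% in these data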;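 further: cytokine-independent growth of Ba/F3 cells driven by EpoR plus mutant JAK2; 0% = DMSO-treated cells and 100% = JAK inhibitor I control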
APP 5UTR inh = APP translation inhibition. AID 1285. hit rate 0.82% among 190,000. SH-SY5Y APP 5'UTR-luciferase reporter, luminescence. inhibition, % at 2 µM;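 active means inhibition above a set limit, derived from the sample mean plus 3 SD, cut at about 45% in these data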
KLF5 inhibitor = kruppel-like factor 5 inhibition; DLD-1 KLF5 promoter-luciferase reporter, luminescence; inhibition, % at 5 µM; hit rate 0.23% among 290,000; AID 1700;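 active means inhibition above a per-plate limit of that plate's mean compound inhibition plus 3 SD, cut at about 60% in these data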;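 further: 0% = DMSO wells and 100% = LY294002 at 200 µM; higher means less KLF5 promoter-driven luciferase light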
IEC-6 tox confirm = IEC-6 cytotoxicity, confirmation assay | IEC-6 rat intestinal epithelial viability, luminescence | inhibition, % at 5 µM | AID 1907 | hit rate 63% among 1,900 | shares compounds with IEC-6 cytotox;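 further: 0% = vehicle and 100% = reference cytotoxic drug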
Active calls of the source: *; / = not tested or not shown. Most compounds without a hit are left out; they make up all but 1.9% or so of the library. Unless noted, no stated cut-off is given here; in the data, active means inhibition above about 22%; inactive means the rest.

SMILES | IEC-6 cytotox | BaF3 tox | Ba/F3 V617F tox | APP 5UTR inh | KLF5 inhibitor | IEC-6 tox confirm
CN(C)c1nc(=NCc2ccco2)ss1 | 97* | 8 | 12 | / | -5 | 30*
Nc1nn(-c2ccccc2)c(N)c1N=Nc1cccc(F)c1 | 77* | 80* | 84* | / | -36 | 59*
Cc1cc(C(C)(C)C)ccc1OCCCCN1CCCC1 | -8 | 7 | -2 | -7 | -1 | /
CCn1c(=O)c2cc(C(=O)NCCCOC)sc2c2ccccc21 | 22* | / | / | / | -34 | 13
COC(=O)c1ccc2c(=O)n(CCN3CCOCC3)c(SCC(=O)NCc3ccccc3)nc2c1 | 2 | -1 | -3 | 10 | -15 | /
CC(C)OC(=O)c1cc2c(ccn2C)n1CC(=O)N1CCC(Cc2ccccc2)CC1 | 40* | 8 | 5 | 4 | 5 | 7
CN1c2cccc3cccc(c23)N(C)C1c1cccs1 | 24* | 9 | 0 | 0 | -41 | 3
COCCNS(=O)(=O)c1cc(C)c(C)cc1C | 4 | 5 | 3 | 9 | 8 | /
CC(=O)c1ccc(NC(=O)c2ccc([N+](=O)[O-])o2)cc1 | 32* | / | / | / | -19 | 11
O=C1C(Cl)=C(NCc2cccnc2)C(=O)c2ccccc21 | 99* | / | / | / | 3 | 57*
O=C(c1cccc(N2CCCC2=O)c1)N1CCN(c2cccc(Cl)c2)CC1 | 44* | / | / | / | 13 | 17
CC(=O)NC1=NN(C(C)=O)C(C)(c2ccc3ccccc3c2)S1 (stereo unspecified) | 6 | 9 | 0 | 12 | -26 | /
COc1ccccc1NC(=O)CCS(=O)(=O)c1cc2c(cc1Cl)NC(=O)CO2 | -13 | / | / | / | -45 | /
Cn1c(=O)n(C)c2cc(/C=N/N=C3/NC(=O)C(CC(=O)O)S3)ccc21 (stereo unspecified) | -8 | -3 | 0 | 10 | 8 | /
Cc1ccc(NS(=O)(=O)c2ccc3c(c2)n(C)c(=O)n3C)c(C)c1 | 1 | / | / | / | -5 | /
Cc1nn(-c2ccccc2)c(N)c1N=Nc1cccnc1 | 8 | 6 | 1 | -51 | -28 | /
CC(C)(C)Nc1nc2ccc([N+](=O)[O-])cc2o1 | 4 | -1 | -4 | / | -26 | /
COc1ccc(C(C)=O)cc1COc1ccc(-n2cnnn2)cc1 | 3 | 3 | 2 | -13 | -48 | /
CCOc1cc(/C=N/Nc2cc(C)nc(-n3nc(C)cc3C)n2)ccc1O | 54* | -1 | -1 | / | 4 | 16
Cc1ccc(/C=N/NC(=O)c2ccc3ccccc3c2)s1 | 82* | / | / | / | 48 | 50*
Cc1cccc(N2CCN(C(=O)c3cc(S(=O)(=O)N4CCOCC4)cn3C)CC2C)c1 (stereo unspecified) | -3 | / | / | / | -9 | /
COC(=O)COc1ccc(/C=N/NC(=O)CN(c2ccccc2OC)S(=O)(=O)c2ccccc2)cc1 | 49* | / | / | / | -12 | -8
CC1CCCC(NC(=O)CSc2ccc(F)cc2)C1C (stereo unspecified) | 4 | 6 | -2 | -4 | -22 | /
CCOc1ccc(-c2cc(C(=O)N/N=C(\C)c3cccnc3)c3ccccc3n2)cc1 | 36* | / | / | / | -19 | 11
CCc1cc(C(=O)NC2CCCc3c2cnn3-c2cccc(C)c2C)n(C)n1 (stereo unspecified) | 31* | / | / | / | 1 | 25*
SMILES | IEC-6 cytotox | BaF3 tox | Ba/F3 V617F tox | APP 5UTR inh | KLF5 inhibitor | IEC-6 tox confirm
O=C(CSc1nc2ccccc2c(=O)[nH]1)Nc1ccccc1C(F)(F)F | 29* | / | / | / | -13 | 18
O=C(NC(=S)Nc1cccc(NC(=O)c2ccc(Cl)cc2Cl)c1)c1cccs1 | 8 | 10 | 0 | 8 | -5 | /
COc1ccc(/C=C(\CC(=O)O)c2nc3ccccc3s2)cc1O | 7 | 4 | -2 | -14 | -20 | /
CCc1cccc(C)c1NC(=O)CNCc1ccccc1 | -2 | -1 | -4 | -16 | -7 | /
Fc1ccc(-c2csc(Nc3ccccn3)n2)cc1 | 32* | / | / | / | -278 | 10
CCOc1ccc(N(CC(=O)Nc2ccc(C)c(C)c2)S(=O)(=O)c2c(C)noc2C)cc1 | 2 | 2 | 2 | -14 | 13 | /
CC(=O)Nc1ccc(OS(=O)(=O)c2ccc(C(C)(C)C)cc2)cc1 | -2 | 7 | -2 | 2 | 11 | /
CCN(CC(=O)NCCc1ccc(S(N)(=O)=O)cc1)Cc1ccccc1 | -3 | / | / | / | -22 | /
COc1cc(OC)cc(C(=O)Nc2ccc(N3CCN(C(=O)c4cccs4)CC3)cc2)c1 | 36* | / | / | / | 20 | 31*
COc1ccc2nc(C)cc(N/N=C/c3cccc(OC)c3O)c2c1 | -4 | / | / | / | 3 | /
CC1(C)Cc2nc3sc4c(SCC(=O)NCc5ccccc5)ncnc4c3cc2CO1 | 48* | 36* | 53* | 67* | 15 | 51*
CC(=O)n1cc(Nc2ccccc2C(=O)O)c2ccccc21 | 3 | 1 | -2 | -7 | -5 | /
